Growth data for ten compounds are collected here from PubChem BioAssay (NCI).

Molecules are shown by their SMILES. The panel holds about 83,000 compounds, 20% with a hit somewhere; the sample as a whole holds those more often.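 Percent growth is the endpoint: 0 to 100 indicates growth inhibition (40 means 60% inhibition), 0 means no net growth, and negative values indicate cell death.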 The source made the active and inactive calls. Rule for the calls: active = growth percent below 10; inactive = the rest.

The assay concerns MDA-MB-468 breast. Briefly: NCI-60 one-dose screen, 48 h (100 = growth as untreated, 0 = no growth, -100 = all killed). Conditions: 10 µM unless noted.
Turning to `CN1CCN(c2ccc(Nc3ncc4[nH]c(=O)n(Cc5ccccc5N)c4n3)cc2)CC1`, the growth is 111% (inactive).

In the case of `C=C(C)C1CCC2(C(=O)O)CCC3(C)C(CCC4C5(C)CCC(OC(=O)NCc6ccccc6)C(C)(C)C5CCC43C)C12` (stereo not given), the growth was 35.3% (inactive).

For the compound `CC(C)(C)c1cc(C=O)cc(C(C)(C)C)c1O`, the growth is 94.9% (inactive).

Consider `CC(C)CNCC(O)COc1ccc(C(C)(C)c2ccc(OCC(O)CNCC(C)C)cc2)cc1` (stereo not given), for which the growth was 62.5% (inactive).

`COc1cc2cc(Oc3ccc(NC(=O)Nc4cc(C(F)(F)F)cc(C(F)(F)F)c4)cc3)c(C)nc2cc1OCCN(C)C`: the growth is 100% (inactive).

Consider `CCCCCC(=O)OCC(=O)O[C@@H]1C[C@]2(C(C)C)O[C@@]1(C)[C@@H]1CC[C@@H](C)[C@H]1[C@@H]2OC(=O)/C=C/c1ccccc1`, for which the growth was 70% (inactive).

For the compound `CCOC(=O)c1nn(C2CCCCO2)c2ccc(NC(=O)CSc3nc4ccccc4c(=O)[nH]3)cc12` (stereo not given), the growth is 95.7% (inactive).

For the compound `O=C(c1ccccc1)C(Br)C(Br)c1cccc([N+](=O)[O-])c1` (stereo not given), the growth was -66.4% (active).

Take `CCN(CC)CCCC(Nc1c2ccc(Cl)cc2nc2ccc(OC)cc12)c1ccc(Cl)cc1` (stereo not given): the growth was -78.5% (active).

For `CCOC(=O)c1cc(C(=O)c2ccc(OC)c(OC)c2)n2ccncc12`, the growth is 99.5% (inactive).
